Gli-Sufu antag: Gli-Sufu pathway antagonism | Sufu-KO-LIGHT fibroblasts, Gli luciferase reporter luminescence | inhibition, % at 5 µM | 340,000 tested, 0.74% active | AID 588413;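 active means inhibition above about 55%, limit read from the data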;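 further: 0% = DMSO-treated cells and 100% = wells with medium but no cells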
NR2F2 inh: inhibitors of human COUP-TFII (NR2F2) | P24468 | 370,000 tested, 0.7% active | AID 686940 | HEK293T NGFI-A luciferase reporter, luminescence | inhibition, % at 8.6 µM;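 active means inhibition above a per-plate cutoff, mean inhibition of test wells between control levels plus 3 SD, cut at about 38% in these data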;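 further: cells cotransfected with COUP-TFII expression vector driving the NGFI-A reporter; 0% = median of COUP-TF2 test wells and 100% = reporter-only cells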
NCOA3 inh: inhibits human SRC3 coactivator. inhibition, % at 3.6 µM. HEK293 GAL4-SRC3 luciferase reporter, luminescence. 360,000 tested, 0.17% active. AID 588352. Q9Y6Q9;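 active means inhibition above a per-campaign cutoff, the mean of all compounds plus 3 SD, cut at about 60% in these data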;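 further: 0% = DMSO-treated cells and 100% = gossypol-treated cells at 36 µM; higher means less SRC3-driven luciferase light from the GAL4 reporter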
SRC2 inh: inhibits human steroid receptor coactivator 2. Q15596. HEK293 GAL4-SRC2 luciferase reporter, luminescence. inhibition, % at 9 µM. 370,000 tested, 0.17% active. AID 651957;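 active means inhibition above the mean inhibition of all tested compounds plus 3 SD, set per campaign, cut at about 52% in these data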;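 further: 0% = DMSO treated cells and 100% = cells given Gossypol at 36 µM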
Target sequence (Q15596 whole entry, looked up, the tested form may be a part): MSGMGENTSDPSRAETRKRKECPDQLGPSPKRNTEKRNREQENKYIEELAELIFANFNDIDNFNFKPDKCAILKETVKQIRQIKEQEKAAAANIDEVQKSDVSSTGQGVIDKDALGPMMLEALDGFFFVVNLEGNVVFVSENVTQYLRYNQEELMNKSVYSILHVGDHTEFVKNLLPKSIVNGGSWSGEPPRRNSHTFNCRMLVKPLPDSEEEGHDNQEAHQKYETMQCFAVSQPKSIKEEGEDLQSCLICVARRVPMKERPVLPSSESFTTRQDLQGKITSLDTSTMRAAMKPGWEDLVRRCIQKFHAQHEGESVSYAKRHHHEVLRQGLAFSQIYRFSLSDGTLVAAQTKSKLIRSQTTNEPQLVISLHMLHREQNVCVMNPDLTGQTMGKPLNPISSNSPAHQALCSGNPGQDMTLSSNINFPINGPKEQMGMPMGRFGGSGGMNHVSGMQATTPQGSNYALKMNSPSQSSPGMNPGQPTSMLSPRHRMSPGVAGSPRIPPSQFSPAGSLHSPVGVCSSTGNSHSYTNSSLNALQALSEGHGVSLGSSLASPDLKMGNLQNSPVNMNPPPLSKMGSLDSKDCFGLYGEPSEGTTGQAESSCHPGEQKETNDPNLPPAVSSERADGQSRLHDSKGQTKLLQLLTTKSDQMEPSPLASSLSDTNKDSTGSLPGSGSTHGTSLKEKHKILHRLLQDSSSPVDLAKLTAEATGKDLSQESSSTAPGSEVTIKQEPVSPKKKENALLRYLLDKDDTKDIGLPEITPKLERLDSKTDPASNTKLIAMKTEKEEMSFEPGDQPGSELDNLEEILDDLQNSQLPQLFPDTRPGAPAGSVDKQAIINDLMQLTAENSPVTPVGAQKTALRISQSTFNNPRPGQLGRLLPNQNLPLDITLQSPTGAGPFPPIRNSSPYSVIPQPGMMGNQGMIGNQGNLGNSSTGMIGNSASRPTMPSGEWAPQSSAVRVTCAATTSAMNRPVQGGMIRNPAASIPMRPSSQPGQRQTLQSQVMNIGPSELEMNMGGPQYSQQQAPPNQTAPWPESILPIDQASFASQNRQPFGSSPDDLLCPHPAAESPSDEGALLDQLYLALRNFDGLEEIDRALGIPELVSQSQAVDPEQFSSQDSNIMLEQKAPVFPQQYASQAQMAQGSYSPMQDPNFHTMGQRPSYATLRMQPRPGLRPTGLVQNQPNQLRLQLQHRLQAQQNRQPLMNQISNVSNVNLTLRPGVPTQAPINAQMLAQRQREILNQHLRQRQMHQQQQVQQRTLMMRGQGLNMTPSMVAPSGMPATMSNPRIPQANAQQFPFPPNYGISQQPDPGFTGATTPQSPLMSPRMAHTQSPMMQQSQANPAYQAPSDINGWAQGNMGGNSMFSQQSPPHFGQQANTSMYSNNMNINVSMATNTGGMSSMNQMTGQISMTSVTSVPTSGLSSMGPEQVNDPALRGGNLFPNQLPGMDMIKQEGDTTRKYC
NCOA1 inh: inhibitors of human steroid receptor coactivator 1 (SRC1); HEK293 GAL4-SRC1 luciferase reporter, luminescence; inhibition, % at 3.6 µM; 360,000 tested, 0.12% active; AID 588354; Q15788;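 active means inhibition above the campaign mean plus 3 SD, with each screening campaign given its own cutoff, cut at about 60% in these data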;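 further: 0% = DMSO treated cells and 100% = gossypol at 36 µM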
NR5A2 inv ag: suppresses constitutive activity of human LRH-1; O00482; HEK293T StAR-luciferase reporter, LRH-1 transfected, 24 h; inhibition, % at 3.6 µM; 360,000 tested, 0.13% active;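 active means inhibition above the mean inhibition of all tested compounds plus 3 SD, cut at about 73% in these data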;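 further: 0% = DMSO wells and 100% = reporter-only cells lacking LRH-1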
VP16 Luc counter: VP16 inhibition counter-screen for COUP-TFII; inhibition, % at 8.5 µM; 2,500 tested, 25% active; HEK293 Gal4-VP16 luciferase reporter, luminescence; AID 687007; shares compounds with NR2F2 inh; in the data active means inhibition above about 13%
NR2F2 inh conf: COUP-TFII (NR2F2) inhibition, confirmation assay | 2,500 tested, 45% active | inhibition, % at 8.5 µM | HEK293 NGFI-A luciferase reporter, luminescence | shares compounds with NR2F2 inh;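 active means mean inhibition over three repeats above a set limit taken from the earlier primary screen, cut at about 38% in these data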;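 further: 100% = cells given the luciferase reporter alone without the COUP-TF2 vector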
* hit, by the source's call; · = not tested or not shown. Only some compounds are listed: those with a hit (about 1.2% of all), similar ones and a draw of the others.

SMILES	Gli-Sufu antag	NR2F2 inh	NCOA3 inh	SRC2 inh	NCOA1 inh	NR5A2 inv ag	VP16 Luc counter	NR2F2 inh conf
CC(C)(N[C@@H](Cc1ccccc1)C(=O)NCC(c1ccccc1)c1ccccc1)C(=O)NC1CCCCC1	·	20	·	·	·	·	·	·
O=C(NCCc1ccccc1)C1CCC(=O)N(CCCN2CCCC2=O)C1 (stereo not drawn)	5	1	9	11	5	-5	·	·
NS(=O)(=O)c1ccc(NC(=S)N2CCN(Cc3ccc(Cl)c(Cl)c3)CC2)cc1	11	4	17	13	-1	3	·	·
CCCCCCN1CCN(C2CN(Cc3cn(Cc4ccc(C(F)(F)F)cc4)nn3)S(=O)(=O)C2)CC1 (stereo not drawn)	·	23	·	26	·	·	·	·
Cc1cccc(C)c1OCc1nnc(SCC(=O)O)n1-c1c(C)cccc1C	·	-21	·	-32	·	·	·	·
O=C(Nc1ccc2c(c1)CCC2)C1CCN(c2c3c(nc4ncnn24)CCC3)CC1	28	30	35	26	4	18	·	·
COc1ccc(C2=NS(=O)(=O)N(C)C(C(=O)N3CCc4ccccc4C3)=C2)cc1OC	17	39*	8	0	1	46	6	22
CC(=O)Nc1ccc(Nc2ncnc3c2cnn3-c2ccccc2)cc1	-44	-10	-51	-38	-41	-85	·	·
CN(N=Cc1ccc2c(c1)OCO2)C(=O)c1ccccc1N	·	-17	·	-10	·	·	·	·
COC(=O)c1cc(-c2ccccc2)c(=O)n2c1CCC2	·	-10	·	-15	·	·	·	·
CCOc1cc(C(=S)N2CCOCC2)ccc1OS(=O)(=O)c1ccc(NC(C)=O)cc1	31	48*	32	24	18	28	-5	9
O=C1COc2ccc(S(=O)(=O)CCC(=O)N3CCN(c4ccccc4)CC3)cc2N1	-3	-14	-35	-9	-5	-11	·	·
Cc1cc(Nc2cccc([N+](=O)[O-])c2)cc(=O)n1-c1cccc([N+](=O)[O-])c1	·	-12	·	19	·	·	·	·
CC(C)N1C/C(=C/c2ccsc2)C(=O)/C(=C/c2ccsc2)C1	11	47*	11	-49	12	9	38*	68*
CC(C)C(=O)N1CCN(c2ccccc2NC(=O)COc2ccc(C3CCCCC3)cc2)CC1	8	21	20	-28	2	7	·	·
O=C(c1ccccc1)N1CCN(c2ncnc3sc4c(c23)CCC4)CC1	42	40*	16	40	17	-8	-7	10
c1ccc2c(c1)[nH]c1c(N3CCC4(CC3)OCCO4)ncnc12	-41	·	2	·	4	8	·	·
Cc1cc(/C=C2/SC(=S)N(c3cccc(Cl)c3)C2=O)c(C)n1-c1cccnc1	15	65*	11	2	12	36	-22	64*
CCn1c(=NC(=O)c2ccc(S(=O)(=O)N(C)C)cc2)sc2cccc(OC)c21	-6	-1	18	-16	10	-10	·	·
O=C(O)c1ccccc1C(=O)Nc1ccc(Oc2cccc3ccccc23)cc1	12	100*	71*	89*	56	62	46*	34
Clc1ccc(OCCN2CCN(c3ncnc4sccc34)CC2)cc1	81*	70*	36	20	25	54	1	64*
COC1C=CC=C(C)C(=O)NC2=CC(=O)C(N)=C(CC(C)CC(OC)C(O)C(C)C=C(C)C1OC(N)=O)C2=O (stereo not drawn)	69*	55*	75*	19	72*	86*	61*	75*
COc1ccc(CCCc2n[nH]c(=S)o2)cc1	11	9	3	-11	3	-6	·	·
CCCCc1c(-c2ccccc2OC)ncn1Cc1cccc(C)c1	·	5	·	3	·	·	·	·
CCc1c(Cc2ccccc2)ncn1CCc1ccccc1OC	·	1	·	16	·	·	·	·
SMILES	Gli-Sufu antag	NR2F2 inh	NCOA3 inh	SRC2 inh	NCOA1 inh	NR5A2 inv ag	VP16 Luc counter	NR2F2 inh conf
COc1ccc(-c2cc3nc(C)n(N)c(=O)c3s2)cc1	76*	66*	70*	71*	58	28	60*	77*
Cc1ccc(S(=O)(=O)NC(=O)ON=Cc2ccc3c(c2)OCO3)cc1	·	-7	·	-6	·	·	·	·
CC(C)(C)c1ccc(-c2nnc(SCC(=O)Nc3cccc4ccccc34)n2Cc2ccco2)cc1	·	38*	·	-11	·	·	4	11
CCC(=O)N1CCN(c2ccc(NC(=O)c3cc4ccccc4o3)cc2Cl)CC1	15	44*	25	25	22	10	-16	36
O=C1CC(c2ccc3c(c2)OCO3)Sc2nc3ccccc3n21 (stereo not drawn)	-35	42*	37	2	29	39	-72	36
Cc1ccc(C)c(NC(=O)c2cccc3c2-c2ccccc2C3=O)c1	·	-16	·	-19	·	·	·	·
COc1ccccc1N1CCN(C(=O)c2cc3c(C)nc4ccccc4c3o2)CC1	46	42*	11	17	-8	6	-4	12
CCCCCC(=O)N(O)C1CC(=O)N(c2ccccc2)C1=O (stereo not drawn)	0	41*	14	4	3	-25	-4	36
COC(=O)c1cc(S(=O)(=O)N2CCN(c3cccc(C(F)(F)F)c3)CC2)cn1C	·	5	·	8	·	·	·	·
COc1cc(C(=O)Oc2ccccc2/C=N/NC(=O)c2ccc(C)c(Cl)c2)cc(OC)c1OC	20	-7	17	-4	17	4	·	·
Cc1ccc(Cl)cc1N1CCN(C(=O)CN(C2CCCCC2)S(C)(=O)=O)CC1	34	40*	-9	9	-4	12	3	13

Screening data as filed in PubChem.
